Results taken from PubChem BioAssay (NCI).
Compounds without any hit were thinned out: in the full panel of roughly 83,000, 20% have a hit.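 Single-concentration screen, 48 h exposure, 96-well plates. Endpoint: percent growth. Below 10 = active.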 Values without a mark were called inactive. Calls of active or inactive are those of the source.

Assays:
Assay in all cases: NCI-60 one-dose screen, 48 h (100 = growth as untreated, 0 = no growth, -100 = all killed)
Conditions in all cases: 10 µM
HCT-15 colon = system: HCT-15 colon
HT29 colon = system: HT29 colon
SNB-75 CNS = system: SNB-75 CNS
SNB-19 CNS = system: SNB-19 CNS
U251 CNS = system: U251 CNS
PC-3 prostate = system: PC-3 prostate
SK-MEL-5 melanoma = system: SK-MEL-5 melanoma
UACC-62 melanoma = system: UACC-62 melanoma
LOX IMVI melanoma = system: LOX IMVI melanoma
SK-MEL-28 melanoma = system: SK-MEL-28 melanoma

| SMILES | growth (HCT-15 colon) | growth (HT29 colon) | growth (SNB-75 CNS) | growth (SNB-19 CNS) | growth (U251 CNS) | growth (PC-3 prostate) | growth (SK-MEL-5 melanoma) | growth (UACC-62 melanoma) | growth (LOX IMVI melanoma) | growth (SK-MEL-28 melanoma) |
| --- | --- | --- | --- | --- | --- | --- | --- | --- | --- | --- |
| CC(=O)O[C@H]1CC[C@@]2(C)[C@@H](CC[C@@H]3[C@@H]2CC[C@]2(C)C=C(C=O)C[C@@H]32)C1 | 27.5% | 31.4% | 69.5% | 82.5% | 22.9% | 62.5% | 75.7% | 78.8% | -71% (active) | 70% |
| COc1cc(OC)cc(-c2n/c(=C\c3c(O)[nH]c4ccc(OC)cc34)cc3c2=Nc2ccccc2-3)c1 | 44.6% | 15.6% | 103% | 78% | 19.7% | 94.9% | 94.4% | 110% | 30.4% | 102% |
| CCCCCC(=O)N1c2ccccc2NC2=C(C(=O)CC(c3ccc(OC)c(OC)c3)C2)C1c1ccc(C(F)(F)F)cc1 (stereo not given) | 60.6% | 88% | 82.7% | 58.1% | 49.5% | 16.4% | 18.8% | 53.9% | 60.8% | 86.7% |
| CCN(CC)CCOC(=O)c1ccc(N=Nc2ccc(O)c(OC)c2)cc1 | 103% | 90.7% | 89.3% | 104% | 87.1% | 95.4% | 92% | 99.8% | 92.2% | 107% |
| CCCCCCCCCCCCCC[n+]1ccc(C)cc1 | 47% | -9.48% (active) | -23.9% (active) | -50.2% (active) | -78.5% (active) | -37% (active) | -96.3% (active) | -71.5% (active) | -94.4% (active) | -20.4% (active) |
| COc1ccc(C2CC(c3ccc(-c4ccccc4)cc3)=NN2c2ccc(S(N)(=O)=O)cc2)cc1 (stereo not given) | 45.6% | 48.6% | 81.7% | 65.2% | 66.8% | 19.7% | 85.5% | 71.1% | 50.3% | 85.4% |
| COc1cc(C2C=C(c3ccc(Cl)cc3)N=C3SC(C)=CN32)cc(OC)c1OC (stereo not given) | 84.7% | 79.1% | 81.8% | 91.5% | 85.1% | 89.2% | 91.9% | 85.5% | 96.8% | 105% |
| COc1cc(-c2cc(/C=C/C(C)=O)[nH]n2)cc(OC)c1OC | 65.7% | 66.6% | 84.7% | 69.1% | 56.6% | 71.3% | 79% | 84.6% | 62% | 97.4% |
| Cc1[nH]nc2c(=S)[nH]c(=O)[nH]c12 | 103% | 108% | 89.7% | 101% | 100% | 97.1% | 94.4% | 88.5% | 99.9% | 102% |
| Oc1ccc(Cn2cc3c(c2-c2ccccc2)CCc2cnoc2-3)cc1 | 100% | 94% | 91.9% | 99.2% | 88.9% | 87.3% | 89.9% | 70.3% | 88.7% | 101% |
| COC(=O)c1cnc2c(c1)Oc1ccccc1-c1ccnn1-2 | 102% | 90.3% | 86.5% | 106% | 90.7% | 94.3% | 94.1% | 106% | 91.3% | 116% |
| COc1ccc(NC(=O)c2sc3nc4c(cc3c2N)C(O)CCC4)cc1 (stereo not given) | 95.5% | 97.8% | 110% | 97.1% | 105% | 95.7% | 99.5% | 98.9% | 102% | 102% |
| CC(C)c1[nH]nc2c(NCc3ccc(-c4ccccn4)cc3)nc(SCCN)nc12 | 7.24% (active) | -24.2% (active) | -78.5% (active) | 12.2% | 5.64% (active) | -0.489% (active) | -38.6% (active) | -10.2% (active) | -18.5% (active) | -13.8% (active) |
| Nc1c(C(=O)Nc2ccccc2F)sc2nc3c(cc12)C(=O)CCC3 | 40.2% | 12.2% | 13.7% | 41.1% | 31.6% | 23.4% | 17.9% | 23.7% | 54.2% | 64.1% |
| O=[N+]([O-])c1ccc(-c2nc(Cl)c3c(n2)CCCC3)o1 | 15.9% | 53.5% | 69.9% | 91.1% | 78.6% | 89.4% | 47.3% | 86.9% | 21.8% | 98.4% |
| CN1CCN(c2nc(-c3cccnc3)nc3sc4c(c23)CCCCCC4)CC1 | 93.2% | 91.3% | 67.4% | 101% | 72.3% | 66.7% | 87.9% | 103% | 78.6% | 99.7% |
| Cc1ccc(Cl)cc1Nc1nc(C(F)(F)F)ccc1C(=O)N/N=C/c1c(Cl)cccc1Cl | 10.4% | 16.6% | 26.1% | 10.6% | 2.72% (active) | -18.2% (active) | -74.4% (active) | -17.6% (active) | -22.3% (active) | 18.7% |
| COc1ccc2oc(=O)cc(C(c3ccc[nH]3)c3ccc[nH]3)c2c1 | 9.01% (active) | -10.5% (active) | 29.6% | 22.1% | -7.61% (active) | 20.3% | -31.4% (active) | 30.7% | 7.59% (active) | 37.7% |
| COc1ccc(C2=Cc3ccc(OC(C)=O)cc3OC2)cc1 | 82.4% | 97.2% | 107% | 98.8% | 89.3% | 90.5% | 90.6% | 85.4% | 82.7% | 112% |
| CCOC(=O)c1sc(Nc2ncccn2)nc1-c1ccccn1 | 50.8% | 99.6% | 108% | 91.5% | 73.2% | 86.3% | 83.2% | 97.6% | 79.9% | 94.7% |
| FC(F)(F)c1ccc(-c2cnc(Cl)nc2NCc2cc(C(F)(F)F)cc(C(F)(F)F)c2)cc1 | 8.09% (active) | 21.3% | 27.2% | 14.8% | 10.7% | 4.94% (active) | 77.3% | 6.65% (active) | -8.46% (active) | 46% |
| CCCCCCCCCCCCc1ccc(C(=O)/C=C/C(=O)O)cc1 | -19.4% (active) | 27.8% | 74.5% | 94.4% | 80.1% | 82.9% | 92.1% | -16.8% (active) | -62.4% (active) | 26.4% |
| COc1ccc(CSc2nc3cc(OC)c(OC)cc3c(=O)n2-c2ccc(OC)cc2OC)cc1 | 80.6% | 88% | 90.3% | 79.6% | 85.9% | 55.6% | 80.5% | 80.2% | 83.4% | 102% |
| COc1ccc(/C(=C/c2cc(OC)c(OC)cc2[N+](=O)[O-])C(=O)O)cc1 | 107% | 109% | 93.8% | 106% | 107% | 99.2% | 110% | 106% | 97.1% | 116% |
| CC1(C)CCc2cc(-c3ccn(S(=O)(=O)c4ccc(Cl)cc4)n3)ccc2O1 | 91.3% | 70.9% | 92.3% | 100% | 74.2% | 56.8% | 47.2% | 75% | 72.2% | 94.7% |
| CCOC(=O)c1c(O)c2cc(-c3ccccc3)nc(OCC)c2c(=O)n1C | 82.7% | 107% | 95.6% | 91.5% | 97.3% | 14.3% | 86.7% | 99.9% | 98.7% | 84.8% |
| Nc1cc(O)cc(O)c1 | 97.9% | 95% | 91.8% | 96.5% | 104% | 96.6% | 109% | 94.7% | 95% | 101% |
| CCOC(=O)[C@@H]1[C@H](c2ccccc2)[C@H]([N+](=O)[O-])[C@H](c2cn(-c3ccccc3)nc2C)N1Cc1ccccc1 | 43% | 76.4% | 81.5% | 77.7% | 51.2% | 46% | 76.3% | 60.9% | 65.6% | 85.4% |
